In the supplement of paper PMC10849652:
The full data set covers some 7,900 targets. This sample favours those with a hit. About 0.6% of all pairs of compound and target were hits. A number with no mark means an inactive call.

Columns and labels:
Test in all cases: log2 fold change, soluble protein after heating vs DMSO (PISA); higher = thermal stabilisation; K562 cells, 10 uM, 30 min; active = over 0.2 and 3.5 SD of the protein, either way, in both replicates (recomputed)
[1] = compound: NC(=O)Nc1cc(-c2cccc(F)c2)sc1C(=O)N[C@H]1CCCNC1
Procedure, shortened: (§1)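 Soluble protein was defined as the supernatant after 21,000xg for 90 min. It came from K562 cells at 2×10^6 cells/mL given 10 μM compound for 30 min, heated in aliquots for 3 min across 48°C-58°C, pooled, and extracted in PBS with 0.5% NP-40 at 4°C, and was quantified by TMTpro 16plex LC-MS/MS with equalised channel sums. Thermal stability against control samples, from duplicates, is reported as log2 fold change.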

[2] = compound: NC(=O)c1cnc(N[C@@H]2CCCC[C@@H]2N)nc1Nc1cccc(-n2nccn2)c1
Procedure, shortened: as §1

[3] = compound: NC1(c2ccc(-c3nc4ccn5c(=O)[nH]nc5c4cc3-c3ccccc3)cc2)CCC1
Procedure, shortened: as §1

[4] = compound: NCC(=O)Nc1ccc(-n2nc(C(F)(F)F)cc2-c2ccc3c(ccc4ccccc43)c2)cc1
Procedure, shortened: as §1

entinostat = compound: Nc1ccccc1NC(=O)c1ccc(CNC(=O)OCc2cccnc2)cc1 [entinostat]
Procedure, shortened: as §1

vorinostat = compound: O=C(CCCCCCC(=O)Nc1ccccc1)NO [vorinostat]
Procedure, shortened: as §1

citarinostat = compound: O=C(CCCCCCNC(=O)c1cnc(N(c2ccccc2)c2ccccc2Cl)nc1)NO [citarinostat]
Procedure, shortened: as §1

silmitasertib = compound: O=C(O)c1ccc2c(c1)nc(Nc1cccc(Cl)c1)c1ccncc12 [silmitasertib]
Procedure, shortened: as §1

[5] = compound: O=C1NC(=O)C(c2cnc3ccccn23)=C1c1cn2c3c(cc(F)cc13)CN(C(=O)N1CCCCC1)CC2
Procedure, shortened: as §1

[6] = compound: c1cc(OCCN2CCCCC2)cc(-c2n[nH]c3ccc(-c4nnc[nH]4)cc23)c1
Procedure, shortened: as §1

entospletinib = compound: c1cn2cc(-c3ccc4cn[nH]c4c3)nc(Nc3ccc(N4CCOCC4)cc3)c2n1 [entospletinib]
Procedure, shortened: as §1

Sequence of UniProt P31321 (P31321 whole entry, looked up): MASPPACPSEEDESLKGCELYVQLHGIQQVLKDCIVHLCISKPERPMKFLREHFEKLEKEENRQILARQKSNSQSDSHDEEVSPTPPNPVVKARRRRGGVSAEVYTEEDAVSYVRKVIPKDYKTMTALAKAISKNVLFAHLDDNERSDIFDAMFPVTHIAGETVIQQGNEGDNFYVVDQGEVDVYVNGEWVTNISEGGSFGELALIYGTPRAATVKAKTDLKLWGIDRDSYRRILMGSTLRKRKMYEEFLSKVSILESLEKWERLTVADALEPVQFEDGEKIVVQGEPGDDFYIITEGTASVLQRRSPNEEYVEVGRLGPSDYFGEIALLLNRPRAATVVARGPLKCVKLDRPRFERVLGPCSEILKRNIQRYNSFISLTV
Sequence of UniProt Q9H3S7 (Q9H3S7 whole entry, looked up): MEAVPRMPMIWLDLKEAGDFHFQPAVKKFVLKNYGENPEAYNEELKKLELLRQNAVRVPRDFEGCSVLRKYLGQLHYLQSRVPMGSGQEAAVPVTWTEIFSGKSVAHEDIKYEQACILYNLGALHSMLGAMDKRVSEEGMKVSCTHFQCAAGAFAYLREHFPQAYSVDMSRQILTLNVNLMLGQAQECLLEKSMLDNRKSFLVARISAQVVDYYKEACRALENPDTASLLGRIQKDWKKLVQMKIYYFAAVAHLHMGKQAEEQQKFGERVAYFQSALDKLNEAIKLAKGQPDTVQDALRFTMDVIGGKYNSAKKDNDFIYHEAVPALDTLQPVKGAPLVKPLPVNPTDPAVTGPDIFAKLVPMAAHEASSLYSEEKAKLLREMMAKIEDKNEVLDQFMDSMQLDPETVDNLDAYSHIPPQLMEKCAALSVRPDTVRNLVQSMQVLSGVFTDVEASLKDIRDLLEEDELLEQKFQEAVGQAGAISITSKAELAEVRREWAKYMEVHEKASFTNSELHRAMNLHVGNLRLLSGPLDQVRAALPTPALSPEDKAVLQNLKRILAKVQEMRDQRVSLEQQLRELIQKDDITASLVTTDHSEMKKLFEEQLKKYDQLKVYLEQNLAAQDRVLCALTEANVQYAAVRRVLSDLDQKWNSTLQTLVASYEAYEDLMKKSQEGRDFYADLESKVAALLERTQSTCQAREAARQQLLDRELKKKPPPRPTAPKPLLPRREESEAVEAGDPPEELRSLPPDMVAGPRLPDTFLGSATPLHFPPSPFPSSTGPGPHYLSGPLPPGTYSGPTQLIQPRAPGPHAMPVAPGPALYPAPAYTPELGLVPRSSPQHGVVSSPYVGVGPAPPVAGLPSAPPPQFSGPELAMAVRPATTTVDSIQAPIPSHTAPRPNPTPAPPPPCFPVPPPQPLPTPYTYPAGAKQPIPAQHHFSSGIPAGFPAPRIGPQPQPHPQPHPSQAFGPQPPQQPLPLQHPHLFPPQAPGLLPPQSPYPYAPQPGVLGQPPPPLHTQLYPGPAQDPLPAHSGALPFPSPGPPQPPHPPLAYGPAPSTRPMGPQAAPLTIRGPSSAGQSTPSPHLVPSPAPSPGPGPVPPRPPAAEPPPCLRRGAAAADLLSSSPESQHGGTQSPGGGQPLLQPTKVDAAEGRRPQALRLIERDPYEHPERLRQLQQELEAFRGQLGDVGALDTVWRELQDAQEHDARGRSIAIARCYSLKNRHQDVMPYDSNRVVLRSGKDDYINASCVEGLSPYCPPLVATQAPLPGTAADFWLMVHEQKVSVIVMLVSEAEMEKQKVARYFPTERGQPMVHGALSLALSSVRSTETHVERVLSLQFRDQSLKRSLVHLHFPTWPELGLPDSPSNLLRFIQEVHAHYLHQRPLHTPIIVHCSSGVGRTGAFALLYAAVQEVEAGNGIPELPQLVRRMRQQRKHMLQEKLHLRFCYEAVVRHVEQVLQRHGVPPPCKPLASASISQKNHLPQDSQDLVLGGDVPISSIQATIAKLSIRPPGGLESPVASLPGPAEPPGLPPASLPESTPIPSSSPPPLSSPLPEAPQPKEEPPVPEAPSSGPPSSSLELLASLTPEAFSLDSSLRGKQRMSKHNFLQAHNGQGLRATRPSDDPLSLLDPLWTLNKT
Sequence of UniProt O60256 (O60256 whole entry, looked up): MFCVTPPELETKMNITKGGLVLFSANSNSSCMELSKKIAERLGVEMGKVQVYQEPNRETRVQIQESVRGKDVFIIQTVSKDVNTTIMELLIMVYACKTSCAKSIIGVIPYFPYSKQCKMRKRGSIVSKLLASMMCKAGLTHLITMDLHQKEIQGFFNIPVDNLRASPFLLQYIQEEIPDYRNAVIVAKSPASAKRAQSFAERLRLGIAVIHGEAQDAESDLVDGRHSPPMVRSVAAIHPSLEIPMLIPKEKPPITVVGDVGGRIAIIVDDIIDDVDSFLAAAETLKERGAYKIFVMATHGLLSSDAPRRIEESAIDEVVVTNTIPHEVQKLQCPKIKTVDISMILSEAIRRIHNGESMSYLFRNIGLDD
Sequence of UniProt Q9NR12 (Q9NR12 whole entry, looked up): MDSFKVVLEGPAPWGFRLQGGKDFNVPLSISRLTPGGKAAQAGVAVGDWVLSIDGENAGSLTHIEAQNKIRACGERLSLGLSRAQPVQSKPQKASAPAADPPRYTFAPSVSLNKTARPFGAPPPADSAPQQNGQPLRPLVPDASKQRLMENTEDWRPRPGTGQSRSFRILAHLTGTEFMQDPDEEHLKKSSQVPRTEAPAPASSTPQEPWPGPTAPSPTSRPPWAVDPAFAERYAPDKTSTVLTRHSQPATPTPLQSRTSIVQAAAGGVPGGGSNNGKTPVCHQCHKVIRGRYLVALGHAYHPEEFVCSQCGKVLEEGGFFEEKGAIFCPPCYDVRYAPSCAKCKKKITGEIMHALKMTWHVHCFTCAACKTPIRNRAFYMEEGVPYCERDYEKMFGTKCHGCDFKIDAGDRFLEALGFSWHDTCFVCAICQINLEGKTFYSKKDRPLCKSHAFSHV
Sequence of UniProt Q9UHX1 (Q9UHX1 whole entry, looked up): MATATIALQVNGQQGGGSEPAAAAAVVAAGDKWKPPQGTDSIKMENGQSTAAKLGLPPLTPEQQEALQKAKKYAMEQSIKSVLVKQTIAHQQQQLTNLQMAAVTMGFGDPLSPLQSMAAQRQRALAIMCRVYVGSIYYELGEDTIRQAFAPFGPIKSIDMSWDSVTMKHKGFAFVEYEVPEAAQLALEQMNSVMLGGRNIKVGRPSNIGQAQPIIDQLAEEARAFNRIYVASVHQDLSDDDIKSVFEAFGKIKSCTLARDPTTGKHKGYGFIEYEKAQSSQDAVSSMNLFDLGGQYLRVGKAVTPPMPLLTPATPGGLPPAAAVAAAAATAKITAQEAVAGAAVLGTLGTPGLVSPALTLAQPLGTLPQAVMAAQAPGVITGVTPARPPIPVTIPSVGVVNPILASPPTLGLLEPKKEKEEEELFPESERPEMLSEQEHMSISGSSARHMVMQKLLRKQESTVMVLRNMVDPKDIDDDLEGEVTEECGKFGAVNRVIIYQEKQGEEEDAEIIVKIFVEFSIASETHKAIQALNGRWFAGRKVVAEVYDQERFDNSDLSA
Sequence of UniProt O95997 (O95997 whole entry, looked up): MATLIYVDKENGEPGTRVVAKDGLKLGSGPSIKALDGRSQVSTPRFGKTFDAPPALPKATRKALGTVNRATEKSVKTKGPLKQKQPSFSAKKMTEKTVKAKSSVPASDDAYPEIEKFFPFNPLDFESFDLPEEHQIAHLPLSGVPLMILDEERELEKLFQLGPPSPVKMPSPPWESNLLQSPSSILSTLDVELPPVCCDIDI
Sequence of UniProt P50897 (P50897 whole entry, looked up): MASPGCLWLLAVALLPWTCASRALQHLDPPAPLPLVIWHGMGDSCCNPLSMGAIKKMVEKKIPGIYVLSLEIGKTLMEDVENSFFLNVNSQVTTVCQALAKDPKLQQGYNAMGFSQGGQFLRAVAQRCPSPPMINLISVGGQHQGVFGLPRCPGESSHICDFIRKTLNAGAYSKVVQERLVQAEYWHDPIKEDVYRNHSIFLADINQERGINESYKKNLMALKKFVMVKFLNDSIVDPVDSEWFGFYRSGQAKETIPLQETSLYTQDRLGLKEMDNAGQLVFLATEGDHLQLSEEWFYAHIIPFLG
Sequence of UniProt Q13200 (Q13200 whole entry, looked up): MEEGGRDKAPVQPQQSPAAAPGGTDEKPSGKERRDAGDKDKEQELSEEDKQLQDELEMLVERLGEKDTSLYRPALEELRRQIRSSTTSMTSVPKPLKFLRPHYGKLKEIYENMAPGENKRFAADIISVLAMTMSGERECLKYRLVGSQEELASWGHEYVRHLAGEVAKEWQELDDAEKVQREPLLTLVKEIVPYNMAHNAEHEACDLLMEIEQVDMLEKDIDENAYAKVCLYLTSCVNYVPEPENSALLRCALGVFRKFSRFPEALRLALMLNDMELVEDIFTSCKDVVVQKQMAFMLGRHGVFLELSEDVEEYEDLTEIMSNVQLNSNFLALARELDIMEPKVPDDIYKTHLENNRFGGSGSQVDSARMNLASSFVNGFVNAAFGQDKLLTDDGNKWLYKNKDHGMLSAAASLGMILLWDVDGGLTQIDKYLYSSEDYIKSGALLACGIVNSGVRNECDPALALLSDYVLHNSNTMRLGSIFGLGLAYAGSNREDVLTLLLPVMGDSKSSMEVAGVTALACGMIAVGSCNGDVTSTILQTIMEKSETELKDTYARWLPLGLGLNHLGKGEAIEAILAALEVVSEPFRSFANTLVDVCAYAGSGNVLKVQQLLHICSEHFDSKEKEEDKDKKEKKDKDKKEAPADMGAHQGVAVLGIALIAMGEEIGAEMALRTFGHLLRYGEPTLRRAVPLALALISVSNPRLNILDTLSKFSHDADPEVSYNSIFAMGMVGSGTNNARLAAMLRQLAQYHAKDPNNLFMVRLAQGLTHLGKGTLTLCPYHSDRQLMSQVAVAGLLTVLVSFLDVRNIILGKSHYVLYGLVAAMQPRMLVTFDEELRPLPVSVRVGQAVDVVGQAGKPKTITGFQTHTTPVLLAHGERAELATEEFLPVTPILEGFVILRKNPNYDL
Sequence of UniProt P06454 (P06454 whole entry, looked up): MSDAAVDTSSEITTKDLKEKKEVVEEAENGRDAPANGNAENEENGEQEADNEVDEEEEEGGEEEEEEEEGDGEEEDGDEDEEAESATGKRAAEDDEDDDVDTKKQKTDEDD

Target	log2 fold change [1]	log2 fold change [2]	log2 fold change [3]	log2 fold change [4]	log2 fold change (entinostat)	log2 fold change (vorinostat)	log2 fold change (citarinostat)	log2 fold change (silmitasertib)	log2 fold change [5]	log2 fold change [6]	log2 fold change (entospletinib)
PEX7 (UniProt O00628)	-0.017	-0.031	-0.022	-0.03	-0.077	0.013	0.074	-0.017	-0.051	0.042	-0.01
PEF1 (UniProt Q9UBV8)	-0.029	-0.026	-0.219	-0.036	0.128	0.01	0.045	0.028	-0.103	-0.02	0.023
POLR1A (UniProt O95602)	0.044	0.012	-0.208	0.172	-0.012	0.098	0.018	0.033	0.036	0.045	-0.057
PPID (UniProt Q08752)	-0.073	-0.075	-0.093	-0.065	0.049	0.108	0.108	0.095	-0.028	0	0.019
PARG (UniProt Q86W56)	0.141	0.001	-0.113	-0.013	0.12	0.157	0.067	0.048	0.065	-0.091	-0.015
PRKACB isoform 2 (UniProt P22694)	0.078	-0.11	-0.173	-0.02	0.001	0.04	0.015	-0.002	-0.119	-0.065	-0.019
PDE2A (UniProt O00408)	0.035	-0.008	-0.018	-0.033	-0.082	0.118	-0.032	0.035	-0.052	0.018	0.015
POLA1 (UniProt P09884)	-0.014	-0.068	-0.225	-0.04	0.07	0.054	0.155	0.021	-0.113	0.227	-0.106
PHF5A (UniProt Q7RTV0)	-0.004	0.009	0.101	0.051	-0.017	-0.08	0.014	0.082	-0.024	-0.003	-0.101
PURA (UniProt Q00577)	0.015	0.105	0.377	0.036	-0.085	-0.079	-0.141	0.248	0.185	-0.114	0.176
PPP2R5A (UniProt Q15172)	0.098	0.009	-0.254 (active)	-0.013	0.094	0.106	0.114	-0.059	-0.044	-0.021	0.001
PMM2 (UniProt O15305)	0.022	0.01	0.016	-0.024	-0.004	0.007	0.024	-0.001	-0.05	-0.02	-0.194
PHAX (UniProt Q9H814)	0.008	-0.084	-0.003	0.013	-0.022	-0.006	0.041	0.092	0.046	-0.029	-0.005
PPT1 (UniProt P50897)	-0.049	-0.095	-0.338 (active)	-0.096	-0.03	-0.036	0.053	0.019	-0.041	-0.041	0.057
PTTG1 (UniProt O95997)	-0.006	-0.098	-0.015	-0.071	0.035	-0.043	0.027	-0.002	-0.023	-0.128	-0.027
PRPF31 (UniProt Q8WWY3)	-0.076	-0.138	-0.241	-0.065	0.071	0.182	0.042	-0.038	-0.194	-0.038	0.025
PSMD7 (UniProt P51665)	-0.04	0.001	-0.035	0.029	-0.049	-0.002	-0.048	0.016	0.051	-0.089	0.064
PUF60 (UniProt Q9UHX1)	-0.112	-0.029	-0.035	-0.132	0.049	0.028	0.079	-0.098	-0.025	-0.092	-0.017
PNPLA2 (UniProt Q96AD5)	-0.075	-0.01	-0.05	-0.004	0.078	0.192	0.087	0.065	0.012	-0.138	-0.056
PIK3R1 (UniProt P27986)	-0.08	-0.056	-0.016	-0.021	-0.026	0.029	0.007	-0.013	0.028	0.126	-0.045
PTPN23 (UniProt Q9H3S7)	-0.039	0.011	-0.081	-0.063	0.06	0.05	0.05	0.037	-0.065	-0.024	-0.031
RAB11FIP1 (UniProt Q6WKZ4)	0.019	-0.121	-0.086	-0.009	0.041	0.091	0.065	0.016	0	-0.07	-0.018
PRKAR1B (UniProt P31321)	0.001	0.085	0.129	0.045	-0.015	-0.031	0	0.07	0.024	-0.142	0.231
PSMC4 (UniProt P43686)	0.018	-0.016	0.028	0.027	-0.023	-0.023	-0.015	-0.015	0.043	-0.051	-0.008
PDS5A (UniProt Q29RF7)	-0.076	-0.024	-0.061	0.018	0.306	0.062	0.068	0.017	-0.103	-0.075	0.039
PSMD13 (UniProt Q9UNM6)	-0.049	0.015	-0.044	0.006	-0.018	0.001	-0.017	0.033	0.044	-0.108	0.049
PFDN1 (UniProt O60925)	0.013	0.003	0.002	-0.047	0.044	-0.056	0.09	-0.029	-0.05	-0.001	-0.089
PDLIM7 (UniProt Q9NR12)	0.003	0.009	0.043	-0.042	0.011	0.082	0.037	-0.017	0.021	-0.026	0.012

Target	log2 fold change [1]	log2 fold change [2]	log2 fold change [3]	log2 fold change [4]	log2 fold change (entinostat)	log2 fold change (vorinostat)	log2 fold change (citarinostat)	log2 fold change (silmitasertib)	log2 fold change [5]	log2 fold change [6]	log2 fold change (entospletinib)
PPOX (UniProt P50336)	-0.042	-0.228	-0.182	-0.009	0.04	0.003	0.02	0.158	0.094	0.018	0.028
PTMA (UniProt P06454)	0.279	0.2	0.217	0.157	0.052	-0.026	-0.018	-0.628 (active)	0.021	0.099	0.047
PARP1 (UniProt P09874)	-0.128	-0.064	-0.102	-0.09	0.142	0.042	0.091	0.039	-0.173	0	-0.092
PRG4 (UniProt Q92954)	-0.168	-0.113	-0.16	-0.068	-0.156	0.201	-0.015	0	-0.109	-0.097	-0.006
PSMD5 (UniProt Q16401)	-0.001	0.009	-0.094	-0.009	0.01	0.008	0.033	0.038	-0.032	-0.009	0.017
PRPSAP2 (UniProt O60256)	-0.146	0.1	0.019	0.034	-0.109	0.003	-0.02	0.011	-0.052	-0.03	-0.008
PSMB4 (UniProt P28070)	0.029	-0.01	0.068	0.01	-0.036	-0.019	0.008	0.002	0.022	-0.014	-0.009
PSMD2 (UniProt Q13200)	-0.018	0.012	0.005	0.038	-0.024	0.01	-0.006	-0.018	0.03	-0.082	-0.002
PPIL1 (UniProt Q9Y3C6)	-0.054	0.059	0.008	-0.074	-0.001	-0.013	0.015	0.075	0.001	-0.051	0.052
PRKCE (UniProt Q02156)	-0.068	-0.084	-0.177	-0.078	0.01	0.107	-0.019	-0.016	-0.018	-0.055	0.016
POLD1 (UniProt P28340)	-0.01	-0.027	-0.095	-0.007	0.005	-0.098	0.117	0.03	-0.122	-0.011	0.001
PCNT (UniProt O95613)	-0.341	-0.277	-0.106	-0.294	-0.129	-0.137	-0.076	0.11	-0.142	-0.233	0.14
PARP16 isoform 3 (UniProt Q8N5Y8)	0.116	0.077	0.239	-0.036	0.053	0.117	0.006	-0.197	-0.022	-0.065	0.074
PRPF38A (UniProt Q8NAV1)	-0.039	-0.015	-0.105	-0.006	0.004	0.002	0.152	-0.212	0.095	-0.122	0.036
PARL (UniProt Q9H300)	0.025	-0.06	-0.07	-0.09	0.023	-0.07	0.054	0.032	-0.082	-0.017	0.018
PPP2R5C isoform 5 (UniProt Q13362)	0.003	0.011	-0.134	-0.027	0.018	-0.044	0.169	-0.005	-0.053	-0.01	-0.012
PTGR2 (UniProt Q8N8N7)	-0.039	-0.077	0.123	-0.164	-0.05	-0.149	0.009	-0.011	0.611 (active)	0.231	0.043
PDE4DIP isoform 4 (UniProt Q5VU43)	0.113	-0.006	0.009	0.011	0.015	-0.025	0.018	-0.041	-0.03	-0.039	0.018
PRKAR2A (UniProt P13861)	-0.502 (active)	-0.071	-0.002	-0.039	0.025	-0.012	0.002	0.051	0.002	-0.028	0.088
PKM (UniProt P14618)	0.01	-0.029	0.011	-0.025	-0.013	-0.009	0.016	-0.016	-0.032	-0.02	-0.04
PPM1G (UniProt O15355)	-0.147	-0.086	-0.018	-0.181	0.017	0.079	0.033	0.031	-0.114	-0.102	0.094
PPT2 isoform 3 (UniProt Q9UMR5)	0.035	0.008	-0.15	0.017	0.02	0.063	0.015	0.018	0.029	0.034	-0.04
PLD3 (UniProt Q8IV08)	0.008	-0.005	-0.177	-0.051	0.009	0.022	0.034	0.006	0.024	0.067	-0.01
PKN2 (UniProt Q16513)	-0.055	-0.134	-0.051	-0.021	0.105	0.023	0.073	0.01	-0.008	-0.086	0.007
POLA2 (UniProt Q14181)	-0.102	-0.115	-0.129	-0.133	-0.014	0.072	0.054	0.058	-0.054	-0.026	-0.047
PSMD6 (UniProt Q15008)	-0.028	0.037	-0.024	0.082	-0.045	-0.001	-0.017	0.011	0.039	-0.063	0.058
PIGT (UniProt Q969N2)	-0.01	-0.002	-0.077	-0.002	0.018	0.05	0.04	0	-0.01	-0.089	-0.018
